Test system: Plasmodium falciparum NF54
Assay: growth inhibition relative to untreated control; higher = more inhibition
Conditions: 72 h
In short: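 Growth inhibition was measured by SYBR Green fluorescence, normalised to untreated wells and corrected for background from uninfected erythrocytes. The parasites were P. falciparum NF54 ring stages (1% hematocrit, 1% parasitemia) exposed to single 5 μM or 1 μM doses of test compounds for 72 h at 37 °C, in either minimal RPMI or minimal RPMI containing 2.2 μM folate, 7.3 μM pABA, 7.3 μM pHBA, 111 μM tyrosine, 90 μM phenylalanine and tryptophan.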

[1] = 1 µM, MM + chorismate end-products (CM screening medium)
[2] = 5 µM, MM + chorismate end-products (CM screening medium)

SMILES | growth inhibition [1] | growth inhibition (1 µM, minimal medium (MM)) | growth inhibition [2] | growth inhibition (5 µM, minimal medium (MM))
COc1cccc(-c2cc3c(Nc4cccnc4)nccc3[nH]2)c1 | 91% | 18.4% | 94.2% | 94.8%
Cc1ccc(NC(=O)c2nc[nH]c2C(=O)Nc2nc3ccccc3[nH]2)c(C)c1 | 31% | 49.8% | 26.8% | 80.9%
O=C([C@@H](c1ccc(Cl)cc1)c1cccnc1)N1CCN(c2ccc(C(F)(F)F)cc2)CC1 | < 0% | < 0% | < 0% | 7.9%
FC(F)(F)c1cc(NCCc2ccccc2)nc(-c2ccccn2)n1 | 37.2% | 0.647% | 0.0785% | < 0%
NCCN(C(=O)c1ccc(Cl)cc1Cl)c1ccc(OCc2ccc(Cl)cc2)cc1 | 33.8% | 27.2% | 97.9% | 91.1%
CN1CCC(NCc2cccc(-c3ccc(S(=O)(=O)NCc4ccccc4)cc3)c2)CC1 | 96.4% | > 100% | 96% | 94.2%
c1ccc(Oc2ccc(-c3cc(N4CCNCC4)[nH]n3)cc2)cc1 | 32.1% | 29.2% | 40.3% | 34.4%
O=C(NCc1ccco1)N1CCN(Cc2ccc(Cl)s2)CC1 | 12.8% | 2.55% | 21% | 5.16%
O=C(Nc1ccc2c(c1)B(O)OC2)c1ccccc1C(F)(F)F | 69.1% | 67.8% | 74.6% | 87%
CCN(CC)S(=O)(=O)c1ccc(Cl)c(C(=O)Nc2ccc3nc(C)sc3c2)c1 | 98.3% | 96.2% | 91.3% | 94.1%
CN(C)c1cc(NC(=O)Nc2ccccc2)c2ccccc2n1 | 96% | 95.6% | 88.6% | 87.9%
O=C(NC1CC1)c1ccc(CSCc2ccccc2Cl)o1 | 59.9% | > 100% | > 100% | 90.8%
CCc1ccc([C@@H]2C[C@H](C(F)(F)F)n3ncc(C(=O)NCc4ccc(OC)cc4)c3N2)cc1 | 31% | 6.61% | 24.8% | 3.56%
CC(=O)N1CCc2cc3nc(C)cc(C)c3cc21 | 13.3% | < 0% | 38.1% | < 0%

— the supplement of paper PMC6763611
